NPR1 antag = antagonists of human natriuretic peptide receptor Npr1; Potency, µM (top dose mostly 46.3 µM), most hits filed as inhibitors; P16066; 76,000 compounds, 1.6% hits; HEK293 hNpr1 GloSensor cGMP, ANP-stimulated luminescence; calls by dose curve; note: nearly all actives have a fitted effect of over 60% in size
Target sequence (P16066 whole entry, looked up): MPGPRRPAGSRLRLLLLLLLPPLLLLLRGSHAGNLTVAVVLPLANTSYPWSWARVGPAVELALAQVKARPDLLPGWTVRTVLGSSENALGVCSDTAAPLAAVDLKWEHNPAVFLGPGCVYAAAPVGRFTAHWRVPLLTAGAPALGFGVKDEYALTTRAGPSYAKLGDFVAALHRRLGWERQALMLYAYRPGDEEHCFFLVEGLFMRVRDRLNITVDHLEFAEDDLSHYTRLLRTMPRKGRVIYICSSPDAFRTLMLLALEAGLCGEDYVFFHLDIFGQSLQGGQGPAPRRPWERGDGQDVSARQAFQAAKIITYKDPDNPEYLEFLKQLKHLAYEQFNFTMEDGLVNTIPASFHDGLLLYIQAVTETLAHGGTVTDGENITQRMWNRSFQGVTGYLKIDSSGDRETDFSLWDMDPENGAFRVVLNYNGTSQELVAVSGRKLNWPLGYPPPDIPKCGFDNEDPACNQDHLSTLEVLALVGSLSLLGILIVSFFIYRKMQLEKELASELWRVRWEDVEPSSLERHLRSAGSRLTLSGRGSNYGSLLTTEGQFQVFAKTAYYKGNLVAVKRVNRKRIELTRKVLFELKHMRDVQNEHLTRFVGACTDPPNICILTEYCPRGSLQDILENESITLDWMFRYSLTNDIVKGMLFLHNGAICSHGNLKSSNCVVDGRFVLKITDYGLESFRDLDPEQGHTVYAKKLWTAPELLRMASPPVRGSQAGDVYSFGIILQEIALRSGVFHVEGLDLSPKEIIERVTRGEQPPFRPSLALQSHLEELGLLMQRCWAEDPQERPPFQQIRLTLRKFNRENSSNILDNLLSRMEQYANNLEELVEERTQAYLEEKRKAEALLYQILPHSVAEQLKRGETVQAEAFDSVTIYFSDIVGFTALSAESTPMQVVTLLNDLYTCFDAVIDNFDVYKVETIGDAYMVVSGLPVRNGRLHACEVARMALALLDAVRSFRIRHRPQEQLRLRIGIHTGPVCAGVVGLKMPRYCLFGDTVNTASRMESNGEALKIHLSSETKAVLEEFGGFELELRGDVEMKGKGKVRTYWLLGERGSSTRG
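Compound pre-incubated 30 min at room temperature on GloSensor-loaded HEK293 cells stably carrying hNpr1 and the pGS-40F cGMP biosensor. Stimulation uses hNppA at 0.1 nM final; luminescence is taken at baseline and 20 min post-agonist.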
NIH3T3 tox = NIH 3T3 cell cytotoxicity; 94,000 compounds, 4.3% hits; AID 1345082; Potency, µM (series often up to 96.7 µM), usual class: inhibitors; NIH 3T3 viability, CellTiter-Glo ATP luminescence, 48-72 h; note: nearly all actives have a fitted effect of over 55% in size
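Cytotoxicity is measured as loss of cellular ATP: NIH 3T3 cells (400/well) are exposed to compound for 48 or 72 hr at 37 °C, then CellTiter-Glo luminescence is imaged after 10 min at room temperature.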
FLuc inh = blocks purified firefly luciferase enzyme activity | P08659 | purified P. pyralis luciferase, luminescence, biochemical | Potency, µM (series often up to 115 µM), most hits filed as inhibitors | 76,000 compounds, 2.5% hits; note: nearly all actives have a fitted effect of over 65% in size
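Luminescence read by CCD imaging after purified firefly luciferase (10nM final) was added to substrate buffer holding 10uM D-luciferin and 10uM ATP, pH 7.5, pre-dosed with compound.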
HEK293 tox = kills HEK 293 cells | AID 1345083 | HEK 293 viability, ATP luminescence (CellTiter-Glo), 48-72 h | 94,000 compounds, 6.6% hits | Potency, µM (doses to about 115 µM), usual class: inhibitors; note: nearly all actives have a fitted effect of over 60% in size
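Pintool-delivered compounds were incubated with HEK 293 cells (250 cells/well) at 37 degree Celsius for 48 or 72 hr. ATP-dependent luminescence (CellTiter-Glo) then reported remaining viable cells.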
A number is an active result; - = inactive; ? = inconclusive; . = not tested or not shown. This is a sample that favours compounds with a hit; in the whole collection about 11% have one here. Unless noted, calls come from the whole dose curve; as a rule, active = well fitted curve in the direction sought with a large enough effect; inconclusive = small, poorly fitted or top-dose-only effect, or another doubt; inactive = no such curve, though single readings can be large; an effect the other way counts as inactive or inconclusive.

SMILES | NPR1 antag | NIH3T3 tox | FLuc inh | HEK293 tox
O=C(NC1CCN(c2cc(-c3ccc(Cl)cc3)[nH]n2)C1)c1ccc2c(c1)OCO2 (centres undefined) | - | ? | - | ?
COc1ccccc1CC(=O)N1CCCc2ncc(C(=O)Nc3cccc(C(F)(F)F)c3)cc21 | - | ? | - | 50.1µM
O=C(C1CCOCC1)N1CCC(Oc2ccccc2-c2nc(C3CC3)no2)C1 (centres undefined) | . | - | . | ?
COc1ccccc1CN1Cc2cc(NC(=O)Cc3ccc(F)cc3)ccc2OC(C)C1=O (centres undefined) | - | ? | - | ?
Cn1ccc(C(=O)N2CC(COc3ccccc3)C3(C2)CN(c2ccccc2)C3)n1 (centres undefined) | - | 100µM | - | ?
Cc1noc2c(NCCc3ccccn3)cc(-c3cccnc3)nc12 | - | ? | - | -
COc1ccc(CN2CCC(CO)(CN3CCCC3)CC2)cc1OC | - | ? | - | -
COc1ccc(-c2cc(C[C@@H]3CC[C@H](O)[C@@H](CN(Cc4ccccc4OC)Cc4ccccc4OC)O3)no2)cc1 | 10µM | ? | ? | ?
O=C1c2cnc(-c3ccccc3)nc2OCCN1Cc1ccc(F)cc1F | - | - | - | 112µM
O=C(NCCc1ccc(Cl)cc1)c1ccc2nnc(-c3cccc(C(F)(F)F)c3)n2c1 | . | 22.4µM | . | ?
COc1ccccc1CN1Cc2cc(NC(=O)c3ccc(C#N)cc3)ccc2OC(C)C1=O (centres undefined) | - | ? | - | ?
Cc1cccc(C(=O)N2CC(N(C)Cc3cccnc3)C2)c1 | - | - | - | -
COc1ccc(Cn2c(C3CCN(C(=O)Cc4ccc(Cl)cc4)CC3)n[nH]c2=O)cc1 | - | 35µM | - | ?
Cc1ccc(N2Cc3c(NCCc4ccc(F)cc4)ncnc3N(C)CC2=O)cc1 | - | 35µM | - | ?
CN1CCN(C(=O)C[C@@H]2CCNC[C@@H]2Cc2cc(-c3ccc(C(C)(C)C)cc3)on2)CC1 | - | 79.4µM | - | ?
COc1ccc(-c2n[nH]c3c2CC(=O)N(CCOc2ccccc2)C3)cc1F | - | ? | - | 100µM
O=C(c1ccc(Cl)cc1)N1CCC(C(=O)N2CCC(c3nc4ncccc4[nH]3)C2)CC1 (centres undefined) | . | - | . | -
O=C(C1CCN(c2cnn(CC3CC3)c(=O)c2)C1)N1CCc2ccccc2C1 (centres undefined) | - | ? | - | ?
CNC(=O)c1cc(C2CC2)nc2onc(C3CCN(C(=O)c4ccncc4)CC3)c12 | . | - | . | ?
CN(C)CCCOCC1(C)COc2ccc(C(=O)N3CCOCC3)cc2N1 (centres undefined) | - | ? | - | -
O=C1CO[C@H]2CCN(Cc3c[nH]c4ccccc34)CC[C@@H]2N1Cc1ccccc1 | - | 89µM | - | ?
COc1ccc(O[C@H]2COCCN(Cc3cccc(OC)c3)C2)cc1 | - | - | - | -
Cc1nn(-c2ccccc2)c2c1C(C1CC1)N(CC1CN(C(=O)NC(C)C)C1)C2=O (centres undefined) | . | - | . | ?
COc1ccc(-c2nc(C)nc3c2CCN([S+](=O)([O-])c2ccccc2)CC3)cc1 | - | - | - | -
CN(Cc1ccccc1F)C1CCc2ccccc21 (centres undefined) | - | - | - | ?
SMILES | NPR1 antag | NIH3T3 tox | FLuc inh | HEK293 tox
COc1ccc(Nc2ccc3ncn(-c4ccccc4)c(=O)c3n2)cn1 | - | 100µM | - | 100µM
O=C(NCC1CCCCCC1)C1CCCN(c2nccc(Nc3ccccc3F)n2)C1 (centres undefined) | . | ? | . | 28µM
Cc1cc(Cn2cc3c4c(cccc42)[C@H](CC(C)C)N[C@H](C(=O)NCc2cncn2C)C3)no1 | - | - | - | ?
COC(=O)c1ccc2nc(C[C@@H]3C[C@@H](C(C)C)[C@H](CNC(=O)COCC(=O)O)C=C3C)[nH]c2c1 | - | - | - | -
COc1ccc(C(=O)N2CCc3cn(C)c4cccc(c34)C2)c(C)c1 | - | ? | - | 22µM
O=C(NC1CCN(c2cc(-c3ccccc3)[nH]n2)CC1)c1ccc(Cl)cc1 | - | 20µM | - | ?
Cn1ccc(C(=O)N2CC(CNc3ccccc3)C3(C2)CN(c2ccccc2)C3)n1 (centres undefined) | ? | ? | - | 63.1µM
CC(=O)NC[C@@H]1C=C(C)[C@H](Cc2nc3ccccc3n2C)C[C@H]1C(C)C | ? | 79µM | - | 35µM
COc1ccc(N2CCN(c3nc(C(=O)NC4CC4)cs3)CC2)cc1 | ? | 28µM | - | 32µM
O=C(Cn1nc2n(c1=O)CCCCC2)Nc1ccc(Cl)cc1 | - | - | - | -
CCn1c2c(c(=O)n1Cc1ccccc1)CCN(Cc1nccs1)C2 | - | ? | - | -
O=C(c1ccccc1Cl)N1CCC(c2nn(-c3ccc(Cl)cc3)c(=O)[nH]2)CC1 | - | ? | - | ?
CN1Cc2ccc(Nc3ccccc3)nc2C(C)(C(=O)NCc2cccs2)C1 (centres undefined) | - | ? | - | 71µM
CC(=O)N1CCN(Cc2ccc(-c3cnc4c(OCc5ccccc5)nccn34)cc2)CC1 | - | 31.6µM | ? | 39.8µM
CC(=O)N(C)Cc1ccc(F)cc1 | - | - | - | -
O=S(=O)(Cc1ccccc1)N[C@H]1CO[C@H]2[C@@H]1OC[C@@H]2Nc1nccc(-c2cccc(F)c2)n1 | ? | ? | - | 31.6µM
COc1ccc(-c2noc([C@@H]3C[C@@H](O)CN3Cc3ccccn3)n2)cc1 | ? | 35µM | ? | ?
c1ccc(CN2CCNc3cnc(Nc4ccncn4)cc3C2)cc1 | - | ? | - | ?
COc1ccc(CN2CCOc3ccc(C(=O)NCc4ccccc4F)cc3C2)c(OC)c1 | - | ? | - | ?
COc1ccc(Nc2cnc3ccc(-c4ccc(F)cc4)nn23)cn1 | - | 35µM | - | 50µM
CC(C)OCCCNC(=O)CCC1CCN(C(=O)c2ccccc2F)CC1 | - | - | - | -
COc1ccc(C2(C(=O)N3CCCC(c4nc(CCOCC5CC5)no4)C3)CC2)cc1 (centres undefined) | - | - | - | ?
Cc1ccc(NC(=O)N2CCCN(S(C)(=O)=O)C(c3ccccc3)CC(=O)NCC2)cc1C (centres undefined) | - | - | - | -
O=C1COc2ccc(OCc3ccccc3)nc2CN1Cc1ccccc1F | ? | 100µM | - | ?
Cc1nn(-c2ccccc2)c2c1C(C1CC1)N(CC1CN(C(=O)N(C)C)C1)C2=O (centres undefined) | . | ? | . | 45µM
COc1ccc2nc(C[C@@H]3C[C@@H](C(C)C)[C@H](CNCc4ccccc4)C=C3C)[nH]c2c1 | - | 50µM | - | 45µM
COCCN1Cc2ccc(NCc3ccccc3)nc2C(C)(C(=O)NC2COC2)C1 (centres undefined) | - | ? | - | ?
COc1cccc(-c2nc(-c3c(C)noc3C)cc3c2cc(C)n3C)c1OC | - | 25µM | - | ?
COc1ccc(-c2ccc(C(=O)NCc3ccccc3)cc2)nn1 | . | - | . | -
